# GPT2 inh = inhibitors of human GPT2 alanine aminotransferase. Recombinant GPT2, coupled pyruvate oxidase/HRP Amplex Red fluorescence. actives 0.25% (n = 100,000). Q8TD30. Potency, µM (series often up to 57.7 µM), for the others: top-dose activity change, negative = inhibition, actives largely listed as inhibitors. AID 1671188; further: on the % scale 0 is the no-effect control and ±100 the full control effect; nearly all actives have a fitted effect of over 60% in size
#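 Recombinant GPT2 (10ng/uL) with 250uM a-KG and 2mM L-alanine, 30 min at room temperature, in HEPES pH 7.5 buffer. Pyruvate detected by pyruvate oxidase/HRP/Amplex Red fluorescence after 30 min in the dark; AOA (50uM) as positive control.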
# Luciferase inh = inhibitors of firefly (Photinus pyralis) luciferase. P08659. AID 1347043. purified P. pyralis luciferase, luminescence, biochemical. actives 2.5% (n = 76,000). Potency, µM (series often up to 115 µM), most hits filed as inhibitors; further: on the % scale 0 is the no-effect control and ±100 the full control effect; nearly all actives have a fitted effect of over 65% in size
#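 Luminescence read by CCD imaging after purified firefly luciferase (10nM final) was added to substrate buffer holding 10uM D-luciferin and 10uM ATP, pH 7.5, pre-dosed with compound.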
# HEK293 tox = HEK 293 cell cytotoxicity. Potency, µM (titrated, usually from 115 µM), for inactives: at the top dose activity change, negative = cytotoxicity, usual class: inhibitors. HEK 293 viability, ATP luminescence (CellTiter-Glo), 48-72 h. actives 6.6% (n = 94,000). AID 1345083; further: on the % scale 0 is the no-effect control and ±100 the full control effect; nearly all actives have a fitted effect of over 60% in size
#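 Pintool-delivered compounds were incubated with HEK 293 cells (250 cells/well) at 37 degree Celsius for 48 or 72 hr. ATP-dependent luminescence (CellTiter-Glo) then reported remaining viable cells.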
# hNpr1 antagonist = antagonists of human natriuretic peptide receptor Npr1; P16066; HEK293 hNpr1 GloSensor cGMP, ANP-stimulated luminescence; Potency, µM (titrated, usually from 46.3 µM), for the others: top-dose activity change, negative = inhibition, usual class: inhibitors; actives 1.6% (n = 76,000); AID 1347048; calls by dose curve; further: on the % scale 0 is the no-effect control and ±100 the full control effect; nearly all actives have a fitted effect of over 60% in size
# Target sequence (P16066 whole entry, looked up): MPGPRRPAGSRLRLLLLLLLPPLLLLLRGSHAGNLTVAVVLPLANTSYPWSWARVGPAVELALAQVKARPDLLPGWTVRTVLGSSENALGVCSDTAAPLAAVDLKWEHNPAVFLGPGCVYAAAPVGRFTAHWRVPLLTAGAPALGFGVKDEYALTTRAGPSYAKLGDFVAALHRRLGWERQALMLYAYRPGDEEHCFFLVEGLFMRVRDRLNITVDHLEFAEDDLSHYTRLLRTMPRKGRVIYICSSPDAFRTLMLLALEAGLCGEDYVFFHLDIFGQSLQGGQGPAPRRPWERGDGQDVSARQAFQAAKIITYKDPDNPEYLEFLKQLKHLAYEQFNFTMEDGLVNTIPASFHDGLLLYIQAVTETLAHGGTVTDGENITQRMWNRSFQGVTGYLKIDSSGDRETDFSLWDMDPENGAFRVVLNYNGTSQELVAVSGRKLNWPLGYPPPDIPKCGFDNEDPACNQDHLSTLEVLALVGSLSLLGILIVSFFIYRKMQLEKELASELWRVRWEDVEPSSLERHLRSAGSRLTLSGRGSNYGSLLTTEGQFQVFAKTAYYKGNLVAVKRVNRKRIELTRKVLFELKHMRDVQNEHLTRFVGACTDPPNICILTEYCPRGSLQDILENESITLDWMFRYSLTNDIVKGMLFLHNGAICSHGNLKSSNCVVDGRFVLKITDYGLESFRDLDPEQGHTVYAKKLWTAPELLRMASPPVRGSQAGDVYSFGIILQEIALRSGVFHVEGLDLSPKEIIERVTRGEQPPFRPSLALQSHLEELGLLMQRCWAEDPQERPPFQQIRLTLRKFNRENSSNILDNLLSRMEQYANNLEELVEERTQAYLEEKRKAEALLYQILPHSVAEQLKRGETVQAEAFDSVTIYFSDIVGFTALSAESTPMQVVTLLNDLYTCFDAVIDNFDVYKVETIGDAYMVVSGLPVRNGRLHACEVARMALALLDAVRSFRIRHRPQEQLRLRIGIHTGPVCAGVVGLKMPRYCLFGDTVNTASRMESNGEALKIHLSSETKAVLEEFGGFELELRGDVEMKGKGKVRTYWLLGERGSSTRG
#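 HEK293 cells stably expressing human Npr1 and cGMP GloSensor pGS-40F, loaded 2 h with 2% GloSensor reagent, given compound 30 min at room temperature. Luminescence read before and 20 min after 0.1 nM hNppA.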
# 3T3 cytotox = kills NIH 3T3 cells; AID 1345082; actives 4.3% (n = 94,000); Potency, µM (titrated, usually from 96.7 µM), for the others: top-dose activity change, negative = cytotoxicity, usual class: inhibitors; NIH 3T3 viability, CellTiter-Glo ATP luminescence, 48-72 h; further: on the % scale 0 is the no-effect control and ±100 the full control effect; nearly all actives have a fitted effect of over 55% in size
#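 First NIH 3T3 cells are plated at 400 cells/well; next compound is pinned in; then plates incubate 48 or 72 hr at 37 °C; finally CellTiter-Glo is added and luminescence read after 10 min.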
# NPR1 antag cnf = hNpr1 antagonism, confirmation assay | shares compounds with hNpr1 antagonist | HEK293 hNpr1 cGMP GloSensor luminescence, ANP-stimulated | Potency, µM (series often up to 57.6 µM), inactives show at the highest dose activity change, negative = inhibition, hits mostly inhibitors | actives 76% (n = 1,400) | AID 1347044; calls by dose curve; further: nearly all actives have a fitted effect of over 70% in size
# NPR2 antag = selectivity test of Npr1 antagonists against human Npr2; shares compounds with hNpr1 antagonist; HEK293 hNpr2 GloSensor cGMP luminescence, CNP-stimulated; Potency, µM (titrated, usually from 57.6 µM), inactives show at the highest dose activity change, negative = inhibition, actives largely listed as inhibitors; actives 67% (n = 1,400); AID 1347046; calls by dose curve; further: nearly all actives have a fitted effect of over 70% in size
# FLuc inh counter = counter-screen for Npr1 antagonists: firefly luciferase inhibitors | actives 0.7% (n = 1,400) | Potency, µM (top dose mostly 57.6 µM), for the others: top-dose activity change, negative = inhibition, most hits filed as inhibitors | shares compounds with hNpr1 antagonist | purified FLuc enzyme, luminescence, Km substrate; further: 0% is about no effect
# GloSensor cGMP = reduces cGMP signal in GloSensor control cells. shares compounds with hNpr1 antagonist. HEK293 GloSensor cGMP, SNP-stimulated, luminescence. Potency, µM (top dose mostly 57.6 µM), without a hit: at the top dose activity change, negative = inhibition, most hits filed as inhibitors. actives 69% (n = 1,400). AID 1347051; calls by dose curve; further: on the % scale 0 is the no-effect control and ±100 the full control effect; nearly all actives have a fitted effect of over 70% in size
# Numbers without * were called inactive; i = inactive; ? = inconclusive; · = no result shown; ! = a repeat was not active; [ ] = remark or other dose. Shown are actives, neighbours in structure and some others; about 10% of the full set was active somewhere. Unless noted, the call rests on the fitted dose curve; in most records, active means well fitted curve in the direction sought with a large enough effect; inconclusive means small, poorly fitted or top-dose-only effect, or another doubt; inactive means no such curve, though single readings can be large; an effect the other way counts as inactive or inconclusive. Potency means the concentration at half of the fitted maximal effect.
SMILES,GPT2 inh,Luciferase inh,HEK293 tox,hNpr1 antagonist,3T3 cytotox,NPR1 antag cnf,NPR2 antag,FLuc inh counter,GloSensor cGMP
COc1ccc(C)cc1C(=O)N1CCc2onc(-c3ccccc3F)c2C1,-2%,i,28µM*,14µM*,-29%,24µM*,22µM*,-1%,22µM*
CC1(c2ccccc2)N(Cc2ccccc2C#N)C(=O)OC12CCN(Cc1c[nH]c3ccccc13)CC2 (centres undefined),-12%,i,14µM*,?,22µM*,19µM*,19µM*,0%,-9%
CC(C)n1cc2cc(C(=O)NCCc3ccncc3)sc2c1,i,i,-3%,-12%,-23%,·,·,·,·
O=c1[nH]c(C2CCN(Cc3cccc(-c4cccs4)c3)CC2)nc2ccc(F)cc12,0%,i,22µM*!,?,28µM*,-27%,?,1%,?
O=C(Cc1cccc(F)c1)N1CCC2(CC1)N=C(c1ccc(Cl)cc1)NO2,-13%,i,?,?,?,24µM*,?,3%,24µM*
CC(C)c1ccc(NC(=O)C2CCN(c3cc(C(F)(F)F)ncn3)CC2)cc1,i,i,?,7.1µM*,?,7.7µM*,8.6µM*,5%,4.8µM*
Cn1cc(CC(=O)N2CCCc3ncc(C(=O)N4CCC(c5ccccc5)CC4)cc32)c2ccccc21,-2%,i,40µM*,16µM*,?,22µM*,22µM*,6%,19µM*
Cc1ccc(CN2CC(Oc3ccc(-c4noc(-c5cccnc5)n4)cc3)C2)o1,i,i,?,13µM*,?,19µM*,24µM*,?,22µM*
COc1ccc(OC)c(S(=O)(=O)N[C@H]2CO[C@H]3[C@@H]2OC[C@H]3OC(=O)Nc2cccc(C(F)(F)F)c2)c1,-10%,i,?,13µM*,?,27µM*,22µM*,2%,27µM*
Cc1c(CN(C)Cc2cccc3ncccc23)c(=O)n(-c2ccccc2)n1C,-15%,i,-8%,0%,-25%,·,·,·,·
Cc1nn(-c2ccccn2)c(C)c1[C@@H]1C=C[C@@H](NC(=O)NC(C)C)C1,-18%[88.5 µM],?,-24%[172 µM],1%[70.6 µM],?,·,·,·,·
Cc1cccc(C(=O)Nc2ccc3ncnc(N4CCCCC4)c3c2)c1,-39%,i,?,-27%,?,·,·,·,·
CC(C)NC(=O)c1ccccc1OCC1CCCN(Cc2nccs2)C1 (centres undefined),i,i,?,-7%,?,·,·,·,·
COc1ccc(N2Cc3c(NC4CCCCCC4)ncnc3N(C)CC2=O)cc1,?,i,?,-1%,?,·,·,·,·
CCn1cc(C(=O)N2C[C@@H](COC)[C@H](c3nc(C4CC4)no3)C2)cn1,1%,i,-5%,2%,i,·,·,·,·
COc1cc(CNC(=O)CCC2CCN(C(=O)c3ccccc3F)CC2)cc(OC)c1,-7%,i,4%,0%,-8%,·,·,·,·
O=C(Cc1ccccc1F)N1CC(Oc2ccc(-c3noc(-c4cccnc4)n3)cc2)C1,-12%,i,-43%,-29%,-2%,22µM*,22µM*,-14%,22µM*
Cc1noc(-c2ccco2)c1C(=O)NCc1cccc2ccccc12,?,i,?,13µM*,?,24µM*,?,3%,31µM*
CC1(C)CN(C(=O)c2ccccc2N2CCC(=O)NC2=O)CC[C@]1(C)O,?,i,i,2%,-5%,·,·,·,·
CC(C)(C)c1noc(-c2nnn3c2COC(c2ccc(Cl)cc2)C3)n1 (centres undefined),-8%,i,?,?,?,19µM*,?,3%,-2%
COc1ccc(F)cc1-c1cccc(C(=O)NCCNC(=O)C(C)(C)C)c1,-13%,·,?,·,?,·,·,·,·
O=C1c2cnc(-c3ccncc3)nc2OCCN1Cc1ccc(F)cc1F,?,i,?,18µM*,?,31µM*,25µM*,-2%[86.2 µM],22µM*
COc1ccc2nc([C@H]3CCN(C(=O)COCC(=O)O)C3)[nH]c2c1,-4%[88.5 µM],i,3%[172 µM],-18%[70.6 µM],-2%[138 µM],·,·,·,·
COCc1noc(-c2ccc(N(C)CC3CC(=O)N(C(C)(C)C)C3)nc2)n1 (centres undefined),-4%,i,?,11µM*,?,24µM*,?,-1%,22µM*
Fc1ccc2nc(C3CCN(Cc4nc(COc5ccccc5)no4)CC3)[nH]c2c1,i,i,-9%,4%,-19%,·,·,·,·
SMILES,GPT2 inh,Luciferase inh,HEK293 tox,hNpr1 antagonist,3T3 cytotox,NPR1 antag cnf,NPR2 antag,FLuc inh counter,GloSensor cGMP
Cc1ccc(C(=O)N2CCC[C@@H]2C(=O)N2CCCC(c3nc4ccncc4[nH]3)C2)cc1 (some centres undefined),0%,·,-5%,·,4%,·,·,·,·
COc1ccc(OC)c(NC(=O)N2CCCC(Cn3cnc4cccnc43)C2)c1 (centres undefined),i,i,-4%,-3%,4%,·,·,·,·
Cc1ccc(-c2ccc3nnc(CNC(=O)c4ccc(C#N)cc4)n3n2)cc1C,i,i,-17%,-9%,-13%,·,·,·,·
COc1cccc(N2C(=O)OCC23CCN(CCCc2ccccc2)C3)c1 (centres undefined),-11%[88.5 µM],i,?,-3%[70.6 µM],?,·,·,·,·
O=C(NCC1CC1)c1nc2c(o1)CCN(Cc1ccc(F)cc1F)CC2,-1%[88.5 µM],i,?,25µM*,?,22µM*,22µM*,-1%[86.2 µM],20µM*
COc1ccccc1-c1ccc2c(C(=O)N(C)C)nn(C)c2n1,-4%[88.5 µM],·,-7%[172 µM],·,1%[138 µM],·,·,·,·

# Screening results as filed in PubChem BioAssay.
